The AC50 is the midpoint of the concentration-response curve, whichever way the signal moves.

Inconclusive results are not listed. Activity calls are given as the source filed them. The calls were made as follows, unless noted: active = hit-call score of the fitted dose curve at least 0.9, where 1 is the maximum; inactive = score below 0.9.

A short description of assay [1]: ATG_NFI_CIS: Attagene CIS-FACTORIAL HepG2 Assay for human Nuclear Factor I (NFI) (AID 2282989). Particulars: HepG2 cis-regulatory reporter, NFI response element transcription; actives raise or lower the signal. The gist of the method:
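Reporter transcripts were measured by RT-PCR with fluorescent primer extension and capillary electrophoresis 24 h post-treatment. HepG2 cells carried transiently transfected cis-regulated reporter constructs reporting endogenous factor activity; gain or loss fitted against DMSO baseline.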

The target in assay [2] is Myc proto-oncogene protein (Homo sapiens) (UniProt P01106). Description: ATG_Myc_CIS: Attagene CIS-FACTORIAL HepG2 Assay for human Myelocytomatosis (Myc) Proto-Oncogene Transcription Factor (AID 2282990). Particulars: HepG2, Attagene cis-reporter transcription factor activity; actives raise or lower the signal. The gist of the method: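 HepG2 cells transiently transfected with multiple cis-promoter-driven reporter transcription units, so endogenous TF activity is read. After 24 h compound exposure, reporter mRNA was quantified by RT-PCR, 6-FAM labelling, HpaI digestion and capillary electrophoresis; bidirectional fit versus DMSO.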

Assay [3] is described as follows: ATG_NF_kB_CIS: Attagene CIS-FACTORIAL HepG2 Assay for human Nuclear Factor Kappa B (NF-kB) (AID 2282991). Particulars: HepG2 Attagene cis-factorial NF-kB reporter mRNA; actives raise or lower the signal. The gist of the method:
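Read-out: reporter transcript levels quantified by RT-PCR plus capillary electrophoresis of 6-FAM-labelled, HpaI-cut fragments. Transfected HepG2 cells, 24 h compound exposure, endogenous NF-kB-driven cis element; gain or loss scored versus DMSO.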

Assay [4] can be described thus: ATG_NRF2_ARE_CIS: Attagene CIS-FACTORIAL HepG2 Assay for human Nuclear Factor Erythroid 2 Related Factor 2 (NFR2) response to Antioxidant Response Elements (ARE) (AID 2282992). Particulars: HepG2 Attagene ARE/NRF2 reporter, transcription factor activity; actives raise or lower the signal. Put shortly: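 Endogenous transcription factor activity read out as reporter transcript levels (RT-PCR plus capillary electrophoresis, fluorescence) in transiently transfected HepG2 cells. Measured at 24 h after dosing; gain or loss of signal fitted versus DMSO.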

The nature of assay [5]: ATG_Oct_MLP_CIS: Attagene CIS-FACTORIAL HepG2 Assay for human Octamer-Binding Transcription Factor (Oct) (AID 2282993). Particulars: HepG2 Attagene cis-factorial Oct reporter, mRNA; actives raise or lower the signal. The gist of the method: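 Readout is reporter transcript level from RT-PCR with fluorescent primer extension and capillary electrophoresis, fitted in both directions against DMSO. Transfected HepG2 reporter units report endogenous factor activity after 24 h dosing.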

The target in assay [6] is Cellular tumor antigen p53 (Homo sapiens) (UniProt P04637). As to the kind of experiment: ATG_p53_CIS: Attagene CIS-FACTORIAL HepG2 Assay for human p53 Transcription Factor (AID 2282994). Particulars: HepG2 p53 cis-element reporter, Attagene mRNA; actives raise or lower the signal. The gist of the method:
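Endogenous p53 activity read in transiently transfected HepG2 from a cis-element-driven reporter transcript after 24 h exposure. RNA reverse-transcribed, PCR-amplified, fluorescently labelled and sized by capillary electrophoresis; gain or loss fitted against DMSO baseline.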

Assay [7] is described as follows: BSK_3C_TissueFactor: BioMAP Diversity Plus: 3C Assay for Tissue Factor Biomarker Activity (AID 2282997). As to conditions: BioMAP 3C HUVEC, tissue factor biomarker readout; actives raise or lower the signal. The gist of the method:
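After a 24 h chemical exposure of primary human umbilical vein endothelial cells, Tissue Factor levels were quantified by ELISA.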

A short description of assay [8]: BSK_3C_uPAR: BioMAP Diversity Plus: 3C Assay for Urokinase-type plasminogen activator receptor (uPAR) Biomarker Activity (AID 2282998). As to conditions: BioMAP 3C HUVEC, uPAR biomarker ELISA; actives raise or lower the signal. The gist of the method:
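Cell-surface uPAR on HUVEC (3C system) read by ELISA at 24 h post-treatment, with DMSO as baseline and fitting in both directions. Parallel cultures stained with SRB to flag overt cytotoxicity.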
(In general: ELISA stands for enzyme-linked immunosorbent assay.)

Assay [9] in a line: BSK_3C_VCAM1: BioMAP Diversity Plus: 3C Assay for Vascular cell adhesion molecule 1 (VCAM1) Biomarker Activity (AID 2282999). Particulars: BioMAP 3C HUVEC, VCAM1 ELISA, cytokine-stimulated; actives raise or lower the signal. Put shortly: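 Vascular primary endothelium (human umbilical vein) was exposed to chemicals and assayed 24 h later. VCAM-1 levels came from ELISA, with DMSO serving as baseline for bidirectional fitting.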

Assay [10] can be described thus: BSK_4H_Eotaxin3: BioMAP Diversity Plus: 4H Assay for Eotaxin 3 Biomarker Activity (AID 2283000).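 As to outcome: CCL26 protein level quantified by ELISA in parallel with SRB cytotoxicity check.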 As to conditions: primary human endothelial cells (HUVEC); actives raise or lower the signal. Put shortly:
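Chemicals were added to human umbilical vein endothelium cultures, and Eotaxin-3 was quantified by ELISA at 24 h. Values were derived by bidirectional fitting with DMSO serving as negative control and activity baseline.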

The target in assay [11] is human Peroxisome Proliferator-activated Receptor delta (PPARd), PPARD (gene 5467) (UniProt Q03181). Description: ATG_PPARd_TRANS: Attagene TRANS-FACTORIAL HepG2 Assay for human Peroxisome Proliferator-activated Receptor delta (PPARd) (AID 2283002; active = hit-call score of the fitted dose curve at least 0.9, where 1 is the maximum). The gist of the method: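 HepG2 cells transiently transfected with multiplexed GAL4-UAS reporter units and exogenous chimeric NR-Gal4 proteins; 24 h compound exposure. Reporter mRNA measured by RT-PCR, 6-FAM labelling, HpaI digestion and capillary electrophoresis; gain of signal versus DMSO.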

Read-out in assay [12]: Intercellular Adhesion Molecule 1 (ICAM1), ICAM1 (gene 3383)
Description: BSK_3C_ICAM1: BioMAP Diversity Plus: 3C Assay for Intercellular Adhesion Molecule 1 (ICAM1) Biomarker Activity (AID 2283003). Particulars: primary human endothelial cells (HUVEC); actives raise or lower the signal. Put shortly:
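Chemicals are dosed onto primary human umbilical vein endothelium (3C system). After 24 h, ICAM-1 is measured by ELISA, and responses are fitted bidirectionally relative to DMSO.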

Assay [13] can be described thus: BSK_3C_Proliferation: Cell Proliferation Assessment in the BioMAP Diversity Plus: 3C Assay (AID 2283006).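 As to AC50: potency may reflect either rise or fall in cell number versus DMSO.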 Particulars: primary human endothelial cells (HUVEC). The gist of the method: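 Cells (human umbilical vein endothelial, sub-confluent) receive test chemical; after 48 h they are fixed in 10% trichloroacetic acid, stained with 0.1% SRB and read at 560 nm. Activity is referenced to DMSO, fitting increases and decreases.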

Assay [14] addresses Peroxisome proliferator-activated receptor gamma (Homo sapiens) (UniProt P37231). As to the kind of experiment: ATG_PPARg_TRANS: Attagene TRANS-FACTORIAL HepG2 Assay for human Peroxisome Proliferator-activated Receptor-gamma (PPARg) (AID 2283007; active = hit-call score of the fitted dose curve at least 0.9, where 1 is the maximum). The gist of the method: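 Read-out: reporter mRNA induction, detected by fluorescence after RT-PCR and capillary electrophoresis. Transiently transfected human HepG2 liver cells carrying a chimeric NR-Gal4 construct were dosed for 24 h; activity was fitted upward relative to DMSO.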

The target in assay [15] is Nuclear receptor subfamily 1 group I member 2 (Homo sapiens) (UniProt O75469). Description: ATG_PXR_TRANS: Attagene TRANS-FACTORIAL HepG2 Assay for human Pregnane X Receptor (PXR) (AID 2283008; active = hit-call score of the fitted dose curve at least 0.9, where 1 is the maximum). Put shortly:
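Transactivation by exogenous PXR–GAL4 fusion measured as reporter transcript induction after 24 h compound treatment of transfected human HepG2 cells. Read-out via RT-PCR and capillary electrophoresis of labelled fragments, fitted upward relative to DMSO.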

Assay [16] has as its target human Peroxisome Proliferator-activated Receptor alpha (PPARa), PPARA (gene 5465) (UniProt Q07869). As to the kind of experiment: ATG_PPARa_TRANS: Attagene TRANS-FACTORIAL HepG2 Assay for human Peroxisome Proliferator-activated Receptor alpha (PPARa) (AID 2283001; active = hit-call score of the fitted dose curve at least 0.9, where 1 is the maximum). Put shortly:
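Cells (HepG2) are transfected with multiple reporter transcription units, exposed to chemical for 24 h, then total RNA is reverse-transcribed and amplified. Labelled products are quantified by capillary electrophoresis; induction is referenced to DMSO.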

Assay [17] deals with human Retinoic Acid Receptor beta (RARb), RARB (gene 5915) (UniProt P10826). As to the kind of experiment: ATG_RARb_TRANS: Attagene TRANS-FACTORIAL HepG2 Assay for human Retinoic Acid Receptor beta (AID 2283004; active = hit-call score of the fitted dose curve at least 0.9, where 1 is the maximum). The gist of the method:
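Transient transfection of HepG2 with multiple reporter units → chemical dosing, 24 h → total RNA isolation → RT with oligo(dT) → reporter-specific PCR, 6-FAM primer extension, HpaI digest → capillary electrophoresis. Positive direction vs DMSO control.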

Assay [18] addresses Retinoic acid receptor alpha (Homo sapiens) (UniProt P10276). Description: ATG_RARa_TRANS: Attagene TRANS-FACTORIAL HepG2 Assay for human Retinoic Acid Receptor alpha (RARa) (AID 2283005; active = hit-call score of the fitted dose curve at least 0.9, where 1 is the maximum;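 as to AC50: potency for increased reporter signal meaning RARa activation over DMSO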). Put shortly:
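HepG2 cells transiently transfected with multiple reporter units expressing chimeric RARα-GAL4 fusion, with GAL4-UAS-driven reporters. After 24 h compound exposure, reporter mRNA induction quantified by RT-PCR and capillary electrophoresis with fluorescent labeling; gain-of-signal fitted relative to DMSO control.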

Assay [19] deals with human RAR-related Orphan Receptor beta (RORb), RORB (gene 6096) (UniProt Q92753). As to the kind of experiment: ATG_RORb_TRANS: Attagene TRANS-FACTORIAL HepG2 Assay for human RAR-related Orphan Receptor beta (RORb) (AID 2283010; active = hit-call score of the fitted dose curve at least 0.9, where 1 is the maximum). Put shortly: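 Transfect HepG2 with multiple GAL4-UAS reporter transcription units; dose chemicals for 24 h; isolate RNA, reverse-transcribe and PCR-amplify reporter sequences; label, digest and resolve fragments by capillary electrophoresis; fit increases relative to DMSO.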
Chain of human RAR-related Orphan Receptor beta (RORb), RORB (gene 6096) (Q92753 whole entry, looked up, the tested form may be a part): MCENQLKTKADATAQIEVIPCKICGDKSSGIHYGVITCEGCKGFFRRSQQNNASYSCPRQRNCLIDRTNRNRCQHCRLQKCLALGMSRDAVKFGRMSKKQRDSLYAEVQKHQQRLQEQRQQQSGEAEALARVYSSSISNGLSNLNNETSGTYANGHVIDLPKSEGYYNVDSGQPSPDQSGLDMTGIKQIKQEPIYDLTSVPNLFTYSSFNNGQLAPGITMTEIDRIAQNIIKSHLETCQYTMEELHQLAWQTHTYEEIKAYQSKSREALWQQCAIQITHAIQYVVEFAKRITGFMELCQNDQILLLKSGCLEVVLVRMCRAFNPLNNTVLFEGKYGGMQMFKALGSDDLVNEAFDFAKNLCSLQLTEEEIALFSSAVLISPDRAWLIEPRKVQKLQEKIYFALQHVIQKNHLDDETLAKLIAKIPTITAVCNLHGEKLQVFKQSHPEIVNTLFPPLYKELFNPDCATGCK

Chain of Peroxisome proliferator-activated receptor gamma (Homo sapiens) (P37231 whole entry, looked up, the tested form may be a part): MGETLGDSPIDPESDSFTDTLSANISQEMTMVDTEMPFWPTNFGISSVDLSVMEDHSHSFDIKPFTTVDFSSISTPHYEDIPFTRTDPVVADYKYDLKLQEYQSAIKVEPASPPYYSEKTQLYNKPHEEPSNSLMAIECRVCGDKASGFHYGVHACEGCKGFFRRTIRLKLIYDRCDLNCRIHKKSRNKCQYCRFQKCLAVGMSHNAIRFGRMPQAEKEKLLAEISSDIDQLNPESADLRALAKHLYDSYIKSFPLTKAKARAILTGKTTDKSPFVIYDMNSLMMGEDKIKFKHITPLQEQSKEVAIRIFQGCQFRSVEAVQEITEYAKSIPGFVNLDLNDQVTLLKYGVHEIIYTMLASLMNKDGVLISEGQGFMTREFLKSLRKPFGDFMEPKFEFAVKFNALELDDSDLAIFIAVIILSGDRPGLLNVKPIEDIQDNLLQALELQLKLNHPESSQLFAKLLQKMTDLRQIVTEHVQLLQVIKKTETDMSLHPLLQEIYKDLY
Chain of Myc proto-oncogene protein (Homo sapiens) (P01106 whole entry, looked up): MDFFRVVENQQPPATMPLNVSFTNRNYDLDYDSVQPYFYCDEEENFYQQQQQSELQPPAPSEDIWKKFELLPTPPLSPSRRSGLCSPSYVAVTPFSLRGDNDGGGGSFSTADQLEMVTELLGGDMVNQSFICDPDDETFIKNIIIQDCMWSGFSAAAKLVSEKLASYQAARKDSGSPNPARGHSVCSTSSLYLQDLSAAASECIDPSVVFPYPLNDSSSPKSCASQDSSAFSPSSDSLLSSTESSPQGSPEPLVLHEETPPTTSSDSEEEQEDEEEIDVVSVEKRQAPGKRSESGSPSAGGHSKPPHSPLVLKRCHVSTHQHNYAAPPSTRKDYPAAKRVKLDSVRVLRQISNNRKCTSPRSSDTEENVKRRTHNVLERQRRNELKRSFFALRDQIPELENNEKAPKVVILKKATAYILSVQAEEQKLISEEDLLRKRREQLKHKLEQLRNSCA
Chain of Cellular tumor antigen p53 (Homo sapiens) (P04637 whole entry, looked up): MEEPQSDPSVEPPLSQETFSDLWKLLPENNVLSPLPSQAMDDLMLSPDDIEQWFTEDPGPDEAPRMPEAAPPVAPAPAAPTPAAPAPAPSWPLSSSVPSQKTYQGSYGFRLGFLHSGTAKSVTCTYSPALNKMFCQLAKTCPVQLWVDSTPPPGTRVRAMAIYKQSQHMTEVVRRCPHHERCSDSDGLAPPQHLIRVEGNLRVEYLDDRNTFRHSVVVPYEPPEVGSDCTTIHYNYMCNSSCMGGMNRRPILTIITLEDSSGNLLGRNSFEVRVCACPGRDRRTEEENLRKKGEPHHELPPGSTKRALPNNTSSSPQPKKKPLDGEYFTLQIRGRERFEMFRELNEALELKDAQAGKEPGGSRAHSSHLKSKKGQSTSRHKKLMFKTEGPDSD
Chain of Nuclear receptor subfamily 1 group I member 2 (Homo sapiens) (O75469 whole entry, looked up, the tested form may be a part): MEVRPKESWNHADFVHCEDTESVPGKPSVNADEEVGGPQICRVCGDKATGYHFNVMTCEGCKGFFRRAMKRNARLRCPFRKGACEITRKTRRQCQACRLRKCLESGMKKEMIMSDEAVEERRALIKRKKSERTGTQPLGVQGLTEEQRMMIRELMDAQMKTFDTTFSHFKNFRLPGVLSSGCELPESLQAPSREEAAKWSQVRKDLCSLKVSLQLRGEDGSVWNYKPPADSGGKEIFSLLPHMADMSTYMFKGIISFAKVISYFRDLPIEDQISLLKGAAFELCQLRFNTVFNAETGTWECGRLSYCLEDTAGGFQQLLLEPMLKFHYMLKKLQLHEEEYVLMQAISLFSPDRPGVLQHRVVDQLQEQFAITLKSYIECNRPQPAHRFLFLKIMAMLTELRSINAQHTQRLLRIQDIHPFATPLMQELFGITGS
Chain of human Peroxisome Proliferator-activated Receptor delta (PPARd), PPARD (gene 5467) (Q03181 whole entry, looked up, the tested form may be a part): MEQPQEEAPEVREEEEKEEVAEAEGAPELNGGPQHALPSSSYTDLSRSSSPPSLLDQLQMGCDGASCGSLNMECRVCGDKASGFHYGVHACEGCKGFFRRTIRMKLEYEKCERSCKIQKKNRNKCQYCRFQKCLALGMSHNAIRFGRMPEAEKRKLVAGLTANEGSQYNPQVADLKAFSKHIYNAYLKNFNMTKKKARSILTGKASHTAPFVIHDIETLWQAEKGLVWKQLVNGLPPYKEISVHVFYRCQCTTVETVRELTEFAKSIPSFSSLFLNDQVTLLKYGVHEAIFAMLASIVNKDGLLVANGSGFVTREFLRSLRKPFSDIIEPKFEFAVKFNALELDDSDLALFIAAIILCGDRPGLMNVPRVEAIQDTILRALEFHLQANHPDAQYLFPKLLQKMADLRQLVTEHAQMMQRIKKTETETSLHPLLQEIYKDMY
Chain of human Retinoic Acid Receptor beta (RARb), RARB (gene 5915) (P10826 whole entry, looked up): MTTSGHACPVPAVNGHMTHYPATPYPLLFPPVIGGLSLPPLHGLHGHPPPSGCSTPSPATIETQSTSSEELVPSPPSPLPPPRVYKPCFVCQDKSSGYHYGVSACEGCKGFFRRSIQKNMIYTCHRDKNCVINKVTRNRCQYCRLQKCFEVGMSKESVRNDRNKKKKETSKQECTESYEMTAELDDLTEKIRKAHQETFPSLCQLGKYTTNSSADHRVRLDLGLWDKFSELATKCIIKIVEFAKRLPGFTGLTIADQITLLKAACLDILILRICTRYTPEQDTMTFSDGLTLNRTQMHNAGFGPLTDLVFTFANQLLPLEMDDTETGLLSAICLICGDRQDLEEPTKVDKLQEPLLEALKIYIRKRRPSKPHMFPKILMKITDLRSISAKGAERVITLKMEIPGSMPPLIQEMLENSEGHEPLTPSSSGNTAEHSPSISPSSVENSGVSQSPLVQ
Chain of Retinoic acid receptor alpha (Homo sapiens) (P10276 whole entry, looked up, the tested form may be a part): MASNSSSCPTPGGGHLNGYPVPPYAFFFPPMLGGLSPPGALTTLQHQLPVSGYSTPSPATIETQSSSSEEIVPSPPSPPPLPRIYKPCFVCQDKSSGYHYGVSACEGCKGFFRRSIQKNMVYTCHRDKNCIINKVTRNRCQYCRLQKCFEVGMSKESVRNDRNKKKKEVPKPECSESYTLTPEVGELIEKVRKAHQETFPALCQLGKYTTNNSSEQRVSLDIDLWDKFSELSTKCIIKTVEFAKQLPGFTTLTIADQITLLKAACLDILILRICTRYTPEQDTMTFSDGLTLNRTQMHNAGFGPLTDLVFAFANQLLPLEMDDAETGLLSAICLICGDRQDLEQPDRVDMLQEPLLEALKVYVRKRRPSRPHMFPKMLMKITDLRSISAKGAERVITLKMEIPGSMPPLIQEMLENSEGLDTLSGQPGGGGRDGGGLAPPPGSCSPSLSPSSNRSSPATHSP
Chain of human Peroxisome Proliferator-activated Receptor alpha (PPARa), PPARA (gene 5465) (Q07869 whole entry, looked up): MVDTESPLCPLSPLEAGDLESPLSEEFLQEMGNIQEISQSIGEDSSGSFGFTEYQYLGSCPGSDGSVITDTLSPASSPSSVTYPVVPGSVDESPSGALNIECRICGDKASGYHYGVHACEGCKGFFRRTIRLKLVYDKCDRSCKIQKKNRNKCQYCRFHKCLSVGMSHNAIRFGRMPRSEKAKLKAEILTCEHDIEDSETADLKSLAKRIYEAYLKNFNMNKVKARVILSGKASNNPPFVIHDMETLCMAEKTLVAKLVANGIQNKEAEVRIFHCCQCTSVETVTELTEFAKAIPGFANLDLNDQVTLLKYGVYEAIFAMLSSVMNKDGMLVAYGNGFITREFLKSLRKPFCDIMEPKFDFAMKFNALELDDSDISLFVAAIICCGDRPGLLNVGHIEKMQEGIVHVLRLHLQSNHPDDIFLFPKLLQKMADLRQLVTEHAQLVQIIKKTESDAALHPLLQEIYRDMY

As for `CNC(=O)[C@H]1O[C@@H](n2cnc3c(NCc4cc(Cl)ccc4OCc4cc(C)no4)ncnc32)[C@H](O)[C@@H]1N`, the outcome in assay [1], in assay [2], in [3], in assay [4], in assay [5] and in assay [6] was inactive. The outcome in assay [7], in [8], in assay [9], in assay [10], in assay [11] and in [12] was inactive. Besides, the result in [13], in [14] and in assay [15] was inactive.
On to `CCCCC(CC)COC(=O)CC(C(=O)OCC(CC)CCCC)S(=O)(=O)O` (stereo not given), for which the result in [1], in [2], in [3], in [5], in assay [6] and in [16] was inactive. Moreover, the compound was classed as inactive in assay [11], in [17], in assay [18] and in [19]. Further, the AC50 was 11.1 µM (active) in assay [4]; 31.8 µM (active) in assay [7]; 31.1 µM (active) in [8]; 38.9 µM (active) in assay [9]; 36.5 µM (active) in assay [10]; 31.5 µM (active) in [12]. Also, the AC50 in assay [13] was 30.6 µM (active); in [14] it was 7.56 µM (active); in assay [15], 678 nM (active).
On to `CC1=C(/C=C/C(C)=C/C=C/C(C)=C/CO)C(C)(C)CCC1`, for which the compound was called inactive in assay [1], in [3], in assay [5], in assay [6], in [7] and in assay [8]. In addition, the outcome in assay [12] and in [17] was inactive. For the same compound, the concentration at half-maximal activity (AC50) is 139 µM (active) in [2]; 44.2 µM (active) in assay [4]; 33 µM (active) in [9]; 15.6 µM (active) in [10]; 73 nM (active) in assay [18]; 27.6 µM (active) in assay [13]. The concentration at half-maximal activity (AC50) in [14] was 28.1 µM (active); in [15] it was 280 nM (active).

The values are drawn from PubChem BioAssay (EPA / NIEHS).
